Data as given in PubChem BioAssay (Tox21).
Values joined by “and” are separate entries in the source; they are usually repeats but may differ in a detail not shown here. Identical values can stand only once. Results filed as inconclusive are left out. Where a call stands in place of a potency, no number is given. Active and inactive are the calls of the source. Unless noted, calls follow the shape of the full dose curve.

Assay: qHTS assay to identify small molecule antagonists of the sonic hedgehog signaling (Shh) pathway - cell viability counter screen (AID 1259367; active = well fitted cell-killing curve with a large enough effect in the repeat runs; also: nearly all actives have a fitted effect of over 55% in size; also: potency is read from the fitted curve at half-maximal effect)
Details: NIH/3T3 Gli1-Luc viability, CellTiter-Fluor, 24 h; series mostly up to 92.4 µM
Summary of the method: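 Conditioned medium drove Shh signaling in 3T3 Gli1-Luc cells exposed to compounds at 37C and 5% CO2. Viability was determined from CellTiter-Fluor fluorescence, with reagent incubated 1 hr after 23 hr of treatment.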

| SMILES | Potency |
| --- | --- |
| CCCCNC(=O)OCC#CI | 54.2 µM (active) and 61.1 µM (active) |
| Cc1cnc(C2=NC(C)(C(C)C)C(=O)N2)c(C(=O)O)c1 (configuration not stated) | inactive |
| O=C(N[C@H]1CN2CCC1CC2)c1ccc2c(c1)OCCO2 | inactive |
| O=C1NC(=O)C(=O)C(=O)N1 | inactive |
| CCC[N+](CCC)(CCC)CCC | inactive |
| COC(=O)C1(O)c2ccccc2-c2ccccc21 | inactive |
| CNC(=O)Oc1cccc(N=CN(C)C)c1 | inactive |
| CCOC(=O)C1OC1(C)c1ccccc1 (configuration not stated) | inactive |
| c1ccc2c(c1)-c1cccc3cccc-2c13 | inactive |

Assay: qHTS assay to identify small molecule agonists of the sonic hedgehog signaling (Shh) pathway (AID 1259368);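 also: NIH/3T3-derived 3T3Gli1-Luc cells carrying a stable Gli1-driven firefly luciferase reporter; nearly all actives have a fitted effect of over 15% in size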
Details: NIH/3T3 Gli1-Luc reporter, luciferase, 24 h; series mostly up to 92.4 µM
Summary of the method: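 Stable NIH/3T3 Gli1-Luc reporter clone; 24 hr cpd exposure after a 4 hr settling period; luminescence endpoint.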

| SMILES | Potency |
| --- | --- |
| C=CC(C)(CCC=C(C)C)OC(=O)c1ccccc1N (configuration not stated) | inactive |
| CC(O)CN1CCN(CC(=O)[O-])CCN(CC(=O)[O-])CCN(CC(=O)[O-])CC1.[Gd+3] (configuration not stated) | inactive |
| CCc1cnc(C2=NC(C)(C(C)C)C(=O)N2)c(C(=O)O)c1 (configuration not stated) | inactive |
| CCOP(=O)(SC(C)CC)N1CCSC1=O (configuration not stated) | inactive |
| CCCCCCCCn1sccc1=O | inactive |
| C1CS1 | inactive |
| CCC1CCC(=O)O1 (configuration not stated) | inactive |
| CC1(C)CC(=O)CC(C)(C)N1[O] | inactive |
| O=C(O)C(Cl)(Cl)Br | inactive |
| CC1(C)[C@H](C(=O)O[C@H](C#N)c2cccc(Oc3ccccc3)c2)[C@@H]1C=C(Br)Br | inactive |
| C[C@H]1O[C@H](OC2[C@@H](O)[C@@H](O)C(O)[C@H](O)[C@H]2O)[C@@H](N)C[C@@H]1N=C(N)C(=O)O (some centres not stated) | inactive |
| CC(C)c1ccc(OP(=O)(Oc2ccc(C(C)C)cc2)Oc2ccc(C(C)C)cc2)cc1 | inactive |
| CCOP(=O)(O)C(N)=O | inactive |
